Bioassay records (PubChem BioAssay)
The list is not random: actives were taken first. Their share in the collection is about 3.5%.
NS1 inh = blocks influenza NS1 protein function | Potency, µM (doses to about 46.1 µM), for the others: top-dose activity, positive = more growth | AID 2326 | hit rate 0.4% among 270,000; calls by dose curve; further: potency means the concentration at half of the fitted maximal effect; actives are rising curves; nearly all actives have a fitted effect of over 50% in size
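Read-out: OD600 growth recovery of NS1-expressing budding yeast. Cells grown overnight at 30C in -URA glucose medium, washed, resuspended and diluted 1:100 in 2% galactose assay medium, pH 6.0. Same strain lacking NS1 served as positive control.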
Sm TGR block = blocks Schistosoma mansoni thioredoxin glutathione reductase | Q962Y6 | purified TGR, DTNB reduction, TNB absorbance 405 nm | Potency, µM (doses to about 114 µM), for inactives: at the highest dose activity change, negative = inhibition, actives largely listed as inhibitors | hit rate 3% among 360,000 | AID 485364; further: potency means the concentration at half of the fitted maximal effect; on the % scale 0 is the no-effect control and ±100 the full control effect; nearly all actives have a fitted effect of over 60% in size
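First, TGR (20 nM dispensed) and NADPH were mixed with compound. Second, a 15 min room-temperature incubation followed. Third, further NADPH and then DTNB were added to start the reaction. Finally, TNB absorbance was monitored kinetically.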
FBPA Giardia inh = inhibitors of Giardia lamblia fructose-1,6-bisphosphate aldolase; hit rate 0.71% among 290,000; Potency, µM (top dose mostly 59.6 µM), for the others: at the top dose activity, negative = inhibition, actives largely listed as inhibitors; purified Giardia FBPA; further: potency means the concentration at half of the fitted maximal effect; on the % scale 0 is the no-effect control and ±100 the full control effect; nearly all actives have a fitted effect of over 55% in size
Target sequence (A8B2U2 whole entry, looked up): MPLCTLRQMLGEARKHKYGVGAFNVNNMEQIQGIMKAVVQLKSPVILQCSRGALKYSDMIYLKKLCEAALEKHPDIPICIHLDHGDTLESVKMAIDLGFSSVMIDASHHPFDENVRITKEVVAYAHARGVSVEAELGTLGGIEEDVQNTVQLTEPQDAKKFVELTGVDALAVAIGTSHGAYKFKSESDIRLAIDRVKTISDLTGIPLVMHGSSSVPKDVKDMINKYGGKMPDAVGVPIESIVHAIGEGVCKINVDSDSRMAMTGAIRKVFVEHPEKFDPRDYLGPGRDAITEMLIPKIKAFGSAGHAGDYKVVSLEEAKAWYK
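Giardia FBPA (40 nM reagent) was preincubated 10 min at RT with compound (up to 57.5 uM final), then substrate plus GAPDH/TPI/NAD/arsenate coupling system with diaphorase/resazurin was added; resorufin fluorescence (525/598 nm) was read after 20 min.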
LmPK inhibitor = inhibitors of Leishmania mexicana pyruvate kinase; purified LmPK, Kinase-Glo ATP luminescence, 1 h; Potency, µM (highest dose often 57.5 µM), for inactives: top-dose activity change, negative = inhibition, hits mostly inhibitors; Q27686; AID 1721; hit rate 0.37% among 290,000; further: potency means the concentration at half of the fitted maximal effect; on the % scale 0 is the no-effect control and ±100 the full control effect
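qHTS format; LmPK 0.1 nM; substrates PEP 0.5 mM and ADP 0.1 mM. One-hour room-temperature incubation, then coupled luciferase luminescence; 0.5 nM enzyme wells mark activation.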
RE007 growth inh = less growth of the S. pombe RE007 Vpr strain. S. pombe RE007 Vpr strain, BacTiter-Glo ATP luminescence, 24 h. Potency, µM (top dose mostly 92.2 µM), inactives show at the highest dose activity change, negative = less growth, hits mostly inhibitors. hit rate 0.21% among 360,000. AID 651644; active means well fitted falling curve with a large enough effect; inconclusive means small, poorly fitted or top-dose-only effect; inactive means no such curve, though single readings can be large or run the other way; further: potency means the concentration at half of the fitted maximal effect; on the % scale 0 is the no-effect control and ±100 the full control effect; nearly all actives have a fitted effect of over 50% in size
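Fission yeast RE007 carrying one integrated HIV-1 vpr copy, seeded at OD 0.01 in PMG+AL medium with 23 nL pinned compound. Grown 24 h at 30 degrees; viability read by BacTiter-Glo luminescence after 5 min.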
TbPYK inhibitor = inhibitors of Trypanosoma brucei pyruvate kinase; Q57TT1; Potency, µM (titrated, usually from 76.8 µM), for inactives: at the top dose activity, negative = inhibition, hits mostly inhibitors; TbPYK enzyme, Kinase-Glo Plus ATP luminescence, 45 min; hit rate 0.12% among 410,000; AID 624173; further: potency means the concentration at half of the fitted maximal effect; on the % scale 0 is the no-effect control and ±100 the full control effect; nearly all actives have a fitted effect of over 50% in size
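Luminescence from Kinase-Glo Plus, added after a 45-minute room-temperature reaction, served as the end-point read-out. The enzyme and substrate were preincubated with compound before ADP (130 uM final) initiated turnover. Concentration-effect curves came from normalized qHTS data.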
NS1 inh valid = validation of influenza NS1 protein function inhibitors. shares compounds with NS1 inh. influenza NS1 function cell assay, 15-point titration. activity change, negative = inhibition, % at 32.9 µM. 1,400 tested, under 10 active; calls by dose curve; further: 0% is about no effect
Active calls of the source: *; ? = inconclusive; · = no result shown; [ ] = another dose, or the depositor's remark. Unless noted, the call rests on the fitted dose curve; in most records, active means well fitted curve in the direction sought with a large enough effect; inconclusive means small, poorly fitted or top-dose-only effect, or another doubt; inactive means no such curve, though single readings can be large; an effect the other way counts as inactive or inconclusive.

SMILES	NS1 inh	Sm TGR block	FBPA Giardia inh	LmPK inhibitor	RE007 growth inh	TbPYK inhibitor	NS1 inh valid
CC(C)(CN1CCCC1)NS(=O)(=O)c1ccc(Cl)cc1	?	1.6%	-6.9%	-2.2%	-5.4%	0.0%	-0.5
Cc1nc2c(c(=O)n1CCC1=CCCCC1)c1nc3ccccc3nc1n2/N=C/c1ccco1	10µM*	11.2µM*	-17.0%	4.4%	-10.2%	-5.1%	-15.7
Cc1cccc(Nc2nnc(SC/C(O)=C(\C#N)c3nc4ccccc4[nH]3)s2)c1	12.6µM*	-1.8%	-10.0%	4.3%	-15.7%	-11.8%	11.1
Cc1ccc(C2N(c3ccc(F)cc3)C(=O)C3CCCN32)cc1 (stereo not drawn)	1.78µM*	1.1%	2.5%	1.0%	4.2%	-6.8%	-8.9
C=CCc1ccccc1OCC(O)CNC1CCCC1 (stereo not drawn)	2.8%	2.0%	·	-9.6%	-3.1%	7.6%	·
CCOc1ccc(C(=O)Nc2cccc(-c3nc4cccnc4s3)c2C)cc1OCC	·	-5.1%	·	·	·	-0.7%	·
CCOC(=O)C1=C(C)Nc2nc(SCC)[nH]c(=O)c2C1c1ccncc1 (stereo not drawn)	?	13.1%	1.6%	-1.5%	21.1%	-0.9%	-14.8
COc1ccc(/C=C/c2ccccc2)cc1C1C2C=CCCC2(C)C(=O)N1Cc1ccccc1 (stereo not drawn)	·	·	1.6%	·	·	·	·
O=C(CCn1c(=O)c2ccccc2n(Cc2cccc([N+](=O)[O-])c2)c1=O)N1CCc2ccccc2C1	5.01µM*	-3.9%	0.2%	3.1%	16.9%	4.4%	9.3
C[N+]1(C)CCC(OC(=O)CC(O)(c2ccccc2)C2CCCC2)C1 (stereo not drawn)	·	·	·	·	·	-9.5%	·
Cc1ccc(NC(=O)CN2C(=O)S/C(=C\c3cc(C)n(-c4cccc(C(=O)O)c4)c3C)C2=O)cc1	11.2µM*	-9.1%	1.0%	1.5%	-16.4%	-4.0%	7.4
C/C(=N\NC(=O)C1CCCC1)c1ccc(Cl)cc1	?	2.3%	·	1.0%	0.1%	4.4%	1.5
Cc1occc1-c1nnc(SCC(=O)c2c(N)n(Cc3ccccc3)c(=O)n(C)c2=O)n1C	10µM*	-16.6%	10.2%	0.0%	3.3%[3.69 µM]	·	18.1
COc1ccc(-c2cn[nH]c2N)c(OC)c1	8.91µM*	2.8%	?	0.3%	1.4%	-0.7%	1.4
CCOc1ccccc1NS(=O)(=O)c1cccc2nsnc12	2.9%	1.9%	?	2.5%	-13.5%	2.0%	·
COc1ccc2c(=O)c3c(=O)n(Cc4ccccc4)c(C(C)C)nc3oc2c1	·	·	·	·	-9.9%	2.1%	·
COc1ccccc1-n1cc(-c2ccccc2)c2c(=S)nc[nH]c21	14.1µM*	6.8%	-0.9%	3.3%	0.8%	0.0%	-20.7
Cc1[nH]c2ccccc2c1N=Nc1ccccc1C(=O)O	4.47µM*	-13.4%	-6.5%	-4.9%	-5.4%	-2.9%	14.8
COC(=O)NC(CC(C)=O)c1cccc(C(F)(F)F)c1 (stereo not drawn)	·	·	1.1%[12.9 µM]	·	·	·	·
Cc1cc2cc(CN3C(=O)c4ccccc4C3=O)ccc2n1C	?	-12.5%	0.1%	4.1%	2.5%	-5.9%	-14.7
COc1ccc(CCNC(=O)/C=C\c2ccccc2)cc1OC	-14.3%	7.4%	3.5%	1.2%	20.1%	-4.2%	·
O=C(Nc1ccc(Cl)cc1C(F)(F)F)c1cc(S(=O)(=O)N2CCOCC2)ccc1F	·	11.1%	·	·	·	0.4%	·
Cc1nnc(-c2cccc(Br)c2)c2cn(-c3cccc(Br)c3)nc12	8.91µM*	1.7%	-3.6%	6.2%	-11.5%	-6.3%	0.7
Cc1cc2cc(CNC(=O)CCC(=O)O)ccc2[nH]1	3.0%	0.0%	1.8%	-8.0%	10.8%	-7.9%	·
O=C(Cn1c2c(sc1=O)C1c3ccccc3OCC1CS2)Nc1ccc(Cl)c(Cl)c1 (stereo not drawn)	20µM*	-29.7%	-7.1%	2.5%	5.3%	-10.7%	-4.5
SMILES	NS1 inh	Sm TGR block	FBPA Giardia inh	LmPK inhibitor	RE007 growth inh	TbPYK inhibitor	NS1 inh valid
COc1ccccc1C(=O)NCCn1cc(SCC(=O)Nc2nnc(C)s2)c2ccccc21	12.6µM*	-31.9%	0.8%	4.6%	5.5%	-1.1%	11.1
CC(C)(C)OC(=O)N1CCC(CC2CC(c3cccc(Br)c3)=NO2)(C(=O)NCC2CCCCC2)CC1 (stereo not drawn)	?	15.5%	9.7%	-1.6%	-9.2%	3.4%	-33.6
NC1=NC(=O)/C(=C/c2ccc(Br)cc2)S1	0.0%	-0.5%	-3.6%	6.6%	-1.9%	-0.4%	·
Cc1cc(C)c2nc3sc(=Cc4ccc(-c5ccccc5C(=O)O)o4)c(=O)n3c2c1	·	·	·	·	-16.5%	-17.3%	·
CNS(=O)(=O)c1ccc(C)cc1	?	3.0%	-10.9%	-4.7%	9.1%	4.8%	13.5
O=C(CSc1nc(-c2ccccc2)c(-c2ccccc2)[nH]1)N1CCN(S(=O)(=O)c2ccccc2)CC1	3.55µM*	-20.1%	0.1%	0.3%	-7.3%	-2.4%	12.3
CCOC(=O)c1ccc(N/C=C/C(=O)C(C)(C)C)cc1	0.9%	·	-5.0%	3.3%	-9.9%	-15.1%	·
COc1cc(Cl)ccc1OCc1cc(C(=O)N2CCCCC2c2cccnc2)no1 (stereo not drawn)	3.16µM*	-14.6%	-11.1%	7.2%	-7.7%	-6.1%	?
C#CCn1c(=NC(=O)c2cc(Cl)sc2Cl)sc2cc(S(N)(=O)=O)ccc21	10µM*	-6.4%	-4.2%	0.7%	11.0%	1.1%	16.7
O=C(COC(=O)c1cc(F)cc(F)c1)NCCCc1ccccc1	-14.7%	0.8%	-4.2%	7.8%	-18.7%	-4.2%	·
COc1ccc2c(CNCCc3cccs3)c(C(=O)O)n(Cc3ccccc3C)c2c1	·	0.7%	·	·	·	-0.8%	·
